Values without a mark were called inactive. How the calls were made is not given here.
What follows are compounds tested on Aerobactin synthetase IucA (Klebsiella pneumoniae, hypervirulent) (assay: IucA enzyme inhibition, biochemical, LOPAC library, absorbance readout (AID 1346212;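 further: 100% = no compound wells and 0% = no enzyme wells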)). Conditions: IucA enzyme assay, absorbance (OD) readout; stronger effect = lower value;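 tested at 8 µM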.

| SMILES | remaining activity [%] |
| --- | --- |
| Cc1cc2c(cc1Cl)N(C(=O)Nc1cccc3ncccc13)CC2 | 103 |
| OCc1ccc(-c2nn(Cc3ccccc3)c3ccccc23)o1 | 118 |
| CCCCCCCCCCCCCCCCCC(=O)NCC(COP(=O)([O-])OCC[N+](C)(C)C)OCC (centres undefined) | 97.5 |
| Cc1cc(C)c(/C=C2\C(=O)Nc3ccccc32)[nH]1 | 118 |
| CC(=O)SCC[N+](C)(C)C | 117 |
| OCCN1CCN(CCCN2c3ccccc3C=Cc3ccccc32)CC1 | 117 |
| NC1CCN(c2cccc(Cl)n2)CC1 | 104 |
| N=C(N)SCCc1cnc[nH]1 | 122 |
| CCCCCCCCCCCCCCCCCC(=O)OC(CC(=O)O)C[N+](C)(C)C (centres undefined) | 96.1 |
| NC1(C(=O)O)CCc2cc(C(=O)O)ccc21 (centres undefined) | 110 |
| O=S(=O)(c1cccc2c(I)cccc12)N1CCCNCC1 | 107 |
| CC(=O)O[C@H]1C[C@@]2(C)[C@@H](C[C@@H](O)[C@H]3[C@@]4(C)CC[C@@H](O)[C@@H](C)[C@@H]4CC[C@@]32C)/C1=C(\CCC=C(C)C)C(=O)O | 96.1 |
| O=C(O)/C=C/c1cnc[nH]1 | 101 |
| Cn1c(=O)c2[nH]c(-c3ccccc3)nc2n(C)c1=O | 124 |

— PubChem BioAssay
